Compound activity deposited in PubChem by National Center for Advancing Translational Sciences (NCATS).
A selection: hits, their analogues and other compounds. The true share with any hit is near 19%.
uPA generation – cell surface uPA generation inhibition; cell surface uPA generation assay, qHTS; Potency, µM (highest dose often 38.3 µM), inactives show at the top dose activity change, negative = inhibition, most hits filed as inhibitors; 330,000 compounds, 0.31% hits; active = well fitted inhibition curve with a large enough effect; inconclusive = small, poorly fitted or top-dose-only effect; inactive = no such curve, though single readings can be large or run the other way; tested in mouse RAW 264.7 cells; also: potency is read from the fitted curve at half-maximal effect; nearly all actives have a fitted effect of over 55% in size
IL1B secr inh – inflammasome signaling inhibition, IL-1 beta readout | THP-1 LPS/ATP IL-1B secretion, AlphaLISA, 16 h; active compounds read low | activity change, % at 57.5 µM | 360,000 compounds, 4.7% hits; in the data active = activity change below about -50%; inconclusive = mostly about -30% to -49%
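Secreted IL-1B measured by AlphaLISA bead assay after 16 h compound exposure of THP-1 cells; compounds (final up to 57.5 uM) added 1 h before LPS (250 ng/mL) and ATP (1.25 mM) stimulation; lower signal means less secretion.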
HT1080-NT tox – kills 2HG-producing HT-1080-NT fibrosarcoma cells. HT-1080-NT fibrosarcoma viability, CellTiter-Glo ATP luminescence, 48 h. Potency, µM (top dose mostly 46.1 µM), inactives show at the highest dose activity, negative = less viability, usual class: cytotoxic. 360,000 compounds, 1.6% hits;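 also: NT is the 2HG producing partner of a matched IDH1 knockdown line; potency is read from the fitted curve at half-maximal effect; 0% = DMSO-treated cells and -100% = media-only wells without cells; nearly all actives have a fitted effect of over 55% in size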
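HT-1080-NT fibrosarcoma cells (2HG-overproducing), 750 cells/well in RPMI with 5% FBS, dosed after 2 h and incubated 48 h at 37C. CellTiter-Glo luminescence normalized to DMSO and no-cell wells; concentration-response curves fitted and classed.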
HT1080 IDH1KD tx – toxicity to HT-1080 IDH1 knockdown cells (counter line); HT-1080 IDH1 knockdown viability, ATP luminescence, 48 h; Potency, µM (series often up to 46.1 µM), without a hit: at the highest dose activity, negative = toxicity, usual class: cytotoxic; 360,000 compounds, 2% hits; AID 686971;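 also: potency is read from the fitted curve at half-maximal effect; 0% = DMSO wells and -100% = cell-free medium wells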
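Using the IDH1-knockdown HT-1080 line run in the same batch and compound series as the NT line, viability after 48 h at 37 °C was determined by CellTiter-Glo luminescence and expressed as % activity.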
DT40 TDP1 no CPT – qHTS for Inhibitors of human tyrosyl-DNA phosphodiesterase 1 (TDP1): qHTS in cells in absence of CPT. DT40 Tdp1-/- hTDP1 cells, no CPT, ATP luminescence, 48 h. Potency, µM (highest dose often 46.2 µM), for the others: at the highest dose activity change, negative = growth inhibition, hits mostly inhibitors. 420,000 compounds, 15% hits; also: potency is read from the fitted curve at half-maximal effect; nearly all actives have a fitted effect of over 55% in size
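Cells were dispensed at 400 per well, compounds added by pin tool, plates incubated ≥48 hr at 37 °C, then CellTiter-Glo added for 30 min at room temperature before luminescence reading. Line: DT40 Tdp1-/- complemented with hTDP1; camptothecin omitted.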
TDP1 cell CPT – DT40-hTDP1 cell growth loss with CPT. chicken DT40 Tdp1-/-;hTDP1 cells + 20 nM CPT, ATP luminescence, 48 h. Potency, µM (highest dose often 46.2 µM), for the others: at the highest dose activity change, negative = growth inhibition, actives largely listed as inhibitors. 420,000 compounds, 12% hits. AID 686979; also: potency is read from the fitted curve at half-maximal effect; nearly all actives have a fitted effect of over 55% in size
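Chicken DT40 Tdp1-/- cells complemented with human TDP1, 400 cells/well, exposed to compounds plus 20 nM camptothecin for at least 48 h at 37 C; viability read as ATP content by CellTiter-Glo luminescence.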
Numbers without * were called inactive; ? = inconclusive; · = not tested or not shown; [ ] = dose if it differs, or a comment. Unless noted, calls follow the shape of the dose curve; as a rule, active = well fitted curve in the direction sought with a large enough effect; inconclusive = small, poorly fitted or top-dose-only effect, or another doubt; inactive = no such curve, though single readings can be large; an effect the other way counts as inactive or inconclusive. Unless noted, % is scaled to controls: 0 for no effect and ±100 for the full control effect.

SMILES	uPA generation	IL1B secr inh	HT1080-NT tox	HT1080 IDH1KD tx	DT40 TDP1 no CPT	TDP1 cell CPT
O=C(Cc1c(F)cccc1Cl)OCC(=O)N1CCN(c2ccccc2)CC1	-12.4%	-1.6	11.5%	2.1%	?	18.4µM*
CC(=O)c1c(C)n([O-])c2cc(F)c(F)cc2[n+]1=O	-10.9%	-99.8*	?	?	-27.6%	?
CN(C)S(=O)(=O)N1CCCC(C(=O)c2ccc(-c3ccccc3)cc2)C1 (configuration not stated)	·	-22.6	-1.5%	-1.2%	23.1µM*	?
O=C(CCN1CCN(c2ccccc2)CC1)Nc1cccc(Br)c1	6.4%	-16.0	-11.1%	-11.6%	?	-27.8%
CCCOc1ccc(CNC(=S)Nc2ccccc2)cc1Cl	2.5%	-78.9*	-17.3%	-27.7%	16.4µM*	?
COc1cc(CN2CC(=O)N(c3ccc(C)c(C)c3)C2=S)cc(OC)c1OC	-7.1%	-6.0	2.4%	-8.9%	?	?
CCc1nc2ccc(C(=O)NCc3ccc4c(c3)OCO4)cn2c1N(CC)Cc1cccc(Br)c1	·	?	?	-1.6%	?	?
CCn1c(CC2C(=O)Nc3ccccc32)nc2ccccc2c1=O (configuration not stated)	·	·	·	·	?	-12.1%
Cc1ccc2nc(SCC(=O)Nc3cccc(S(=O)(=O)NC4=NCCCCC4)c3)[nH]c2c1	-13.7%	0.0	?	?	?	?
O=C(Nc1cccc(S(=O)(=O)NC2=NCCC2)c1)c1cn(-c2ccccc2)nc1-c1ccc(F)cc1	?	?	?	?	2.59µM*	3.66µM*
O=C(Cc1ccccc1)NC1CC(=O)N(c2ccc3c(c2)OCCO3)C1 (configuration not stated)	·	·	·	·	4.5%	-4.3%
O=C1c2cccc3cccc(c23)C(=O)N1CCN1CCN(CC(O)COCc2ccc(Cl)cc2)CC1 (configuration not stated)	-8.3%	?	20.6µM*	?	14.6µM*	8.2µM*
O=c1cc(CN2CCN(c3ccccc3F)CC2)c2c(ccc3ccccc32)o1	·	5.2	4.8%	5.3%	18.4µM*	16.4µM*
CCCc1c(Cc2cccc(F)c2)ncn1Cc1cccc(-c2ccccc2)c1	·	·	?	?	3.66µM*	3.26µM*
CCCCC[n+]1ccn(C2=C([O-])c3ccccc3C(=O)/C2=N\S(=O)(=O)c2ccc(Br)cc2)c1	?	81.6	-7.4%	-2.1%	?	10.3µM*
CCCC(=O)NC1CCc2cc(OC)c(OC)c(OC)c2-c2ccc(OC)c(=O)cc21 (configuration not stated)	-12.5%	61.6	?	?	0.0164µM*	0.0164µM*
O=C(Nc1ccccc1Br)c1cnn2c1NC(=C1CC1)C=C2C(F)F	·	·	2.0%	24.6%	?	-5.3%
COc1ccc(CNC(=O)COc2ccc(F)cc2)cc1	0.3%	24.9	11.0%	6.1%	10.6%	5.7%
Cc1ccc(C)c(Nc2nc(-c3cccnc3)cs2)c1	3.2%	-80.6*	-1.8%	-8.7%	?	?
COc1cc(F)ccc1-c1cc(C(=O)Nc2cc(OC)c(OC)c(OC)c2)[nH]n1	·	?	6.2%	6.6%	?	?
CCOc1ccccc1OCCCC(=O)N(CC)CC(=O)Nc1c(F)cccc1F	-2.2%	-1.8	-2.0%	21.3%	-24.0%	3.5%
CC1CCCCN1C(=O)c1ccc(NC(=O)c2ccccc2Cl)cc1 (configuration not stated)	-6.4%	?	3.2%	6.0%	-29.2%	-0.4%
O=C(NNc1ccccc1)OCc1ccccc1	·	-18.3	?	3.26µM*	?	?
COc1ccc(C)cc1NC(=O)CSc1nnc(COc2ccc(Cl)cc2)n1Cc1ccco1	-6.8%	?	?	?	?	?
Clc1ccc(-n2nnnc2Sc2ncnc3sccc23)cc1	17.0%	-120.5*	20.6µM*	?	1.84µM*	2.31µM*
SMILES	uPA generation	IL1B secr inh	HT1080-NT tox	HT1080 IDH1KD tx	DT40 TDP1 no CPT	TDP1 cell CPT
N#C/C(=C/c1ccc(Oc2ccc([N+](=O)[O-])cn2)cc1)C(=O)N1CCOCC1	0.0%	-28.9	-1.1%	-9.5%	-27.3%	?
COc1ccccc1-c1cccc([C@@H]2C[C@H]3[C@H](CON3C)CN2C(=O)C(C)(C)C)c1	0.9%	0.3	-0.6%	7.8%	1.1%	1.9%
CC(=O)N1C(Nc2ccc(Cl)cc2)CCN1c1ccccc1 (configuration not stated)	-3.1%	-21.0	-13.2%	?	-18.6%	-20.1%
CCc1ccc(C2=NN(CCC(=O)NCc3cccs3)C(=O)CC2)cc1	9.5%	-27.0	5.8%	-8.6%	?	?
CCOc1cc(C(c2c(C)[nH]n(-c3ccccc3)c2=O)c2c(C)[nH]n(-c3ccccc3)c2=O)ccc1O	·	·	·	·	5.17µM*	?
CCOc1ccc(S(=O)(=O)N2CCN(C(=O)CN3C(=O)NC(C)(C)C3=O)CC2)cc1	-30.1%	13.6	8.7%	0.4%	16.3%	-13.2%
CC(C)N(Cc1nc(-c2ccccc2)no1)S(=O)(=O)c1ccccc1	-26.4%	-20.0	-8.4%	-5.6%	?	?
COc1ccc(C(=O)Nc2ccc3c(c2)CCCN3S(=O)(=O)c2ccc(C)cc2)cc1	·	·	·	·	13µM*	20.6µM*
CSCCNC(=O)C1(C)CCN1C(=O)CCc1ccccc1 (configuration not stated)	·	19.6	29.5%	21.4%	0.7%	-12.9%
COc1cc(/C=C/C(=O)Nc2cccc(S(=O)(=O)N3CCOCC3)c2)ccc1OCC#N	?	-53.8*	-2.9%	?	?	?
CC1(C(=O)NNC(=O)c2ccc([N+](=O)[O-])cc2)CC1(Br)Br (configuration not stated)	-4.4%	23.3	-2.2%	-9.2%	?	-11.1%
CCOC(=O)N1CCN(C(=O)CSCC(=O)Nc2nc(-c3ccc(Cl)s3)cs2)CC1	·	-26.3	0.0%[9.24 µM]	?	18.4µM*	14.6µM*
O=C(NN=C1CCC(=NNC(=O)c2ccccn2)CC1)c1ccccn1	-8.6%	-10.5	-17.0%	-11.4%	-23.0%	2.3%
COc1ccc(CN2C(=O)N(c3ccc(OC)cc3)C(=O)C2CC(=O)Nc2ccccc2)cc1 (configuration not stated)	5.2%	-3.8	-12.3%	-6.4%	?	-14.5%
Cn1c(CCN2CCN(c3ccccn3)CC2)nc2cc(NC(=O)COc3ccc(Cl)cc3)ccc21	?	-5.0	?	-29.8%	4.11µM*	18.4µM*
